From PubChem BioAssay AID1159580 (chemical genetic matrix, 2015)
About 2,000 (36%) of roughly 5,500 compounds were called active. Roughly 18% stayed inconclusive and do not appear here. Cut-off read from the data, not from the text of the source: active = normalized growth mostly below about 0.91 (no sharp cut-off); inconclusive = no clear call, values can overlap the other calls; inactive = mostly above about 0.92. The list shows a part of the results.

Assay: chemical genetic growth profiling, strain panel (AID 1159580);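 note: tested at 20 µM; growth read once vehicle control cultures reached saturation at 30 °C; 1 = growth at the plate median or of vehicle wells; lower values mean less growth of the strain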
Conditions: S. cerevisiae deletion strains, growth OD

Measured: normalized growth

CC(=O)OC1CC[C@@]2(C)C(CCC3C2CC[C@]2(C)C(C4=CC(=O)OC4)C(OC(C)=O)CC32O)C1 (stereo not given in full)
inactive: locus YAL013W, strain DEP1, active compounds read low 0.988 | locus YAL021C, strain ccr4, active compounds read low 0.989 | locus YAL026C, strain drs2, active compounds read low 0.979 | locus YAL030W, strain snc1, active compounds read low 0.998 | locus YBL061C, strain skt5, active compounds read low 0.994 | locus YBR009C, strain hhf1, active compounds read low 1 | locus YBR023C, strain chs3, active compounds read low 0.995 | locus YBR171W, strain sec66, active compounds read low 0.987 | locus YBR229C, strain ROT2, active compounds read low 0.997 | locus YBR231C, strain swc5, active compounds read low 0.979 | locus YBR279W, strain paf1, active compounds read low 0.984 | locus YCL011C, strain gbp2, active compounds read low 0.972 | locus YCL016C, strain dcc1, active compounds read low 0.971 | locus YCL029C, strain bik1, active compounds read low 1.01 | locus YCL069W, strain vba3, active compounds read low 0.999 | locus YCR088W, strain abp1, active compounds read low 0.999 | locus YDL005C, strain med2, active compounds read low 0.972 | locus YDL035C, strain GPR1, active compounds read low 1.01 | locus YDL040C, strain nat1, active compounds read low 0.99 | locus YDL074C, strain BRE1, active compounds read low 0.972 | locus YDL101C, strain DUN1, active compounds read low 1 | locus YDL134C, strain PPH21, active compounds read low 1.03 | locus YDL185W, strain tfp1, active compounds read low 1.02 | locus YDL192W, strain arf1, active compounds read low 1 | locus YDR001C, strain nth1, active compounds read low 0.986 | locus YDR069C, strain doa4, active compounds read low 0.942 | locus YDR101C, strain arx1, active compounds read low 1.01 | locus YDR137W, strain rgp1, active compounds read low 0.986 | locus YDR159W, strain sac3, active compounds read low 1.03 | locus YDR162C, strain NBP2, active compounds read low 1 | locus YDR195W, strain ref2 0.951 | locus YDR297W, strain sur2, active compounds read low 0.989 | locus YDR318W, strain mcm21, active compounds read low 0.992 | locus YDR334W, strain swr1, active compounds read low 0.976 | locus YDR335W, strain msn5, active compounds read low 0.978 | locus YDR388W, active compounds read low 1.01 | locus YDR392W, strain spt3, active compounds read low 1.01 | locus YDR502C, strain sam2, active compounds read low 0.994 | locus YEL003W, strain gim4, active compounds read low 0.988 | locus YEL037C, strain rad23, active compounds read low 0.997 | locus YEL061C, strain CIN8 (second series), active compounds read low 0.985 | locus YEL061C, strain CIN8, active compounds read low 0.997 | locus YER015W, strain faa2, active compounds read low 0.983 | locus YER016W, strain bim1, active compounds read low 0.965 | locus YER110C, active compounds read low 1.01 | locus YER111C, strain swi4, active compounds read low 0.978 | locus YER155C, strain BEM2 (second series), active compounds read low 1.01 | locus YER155C, strain BEM2, active compounds read low 0.996 | locus YER167W, strain BCK2, active compounds read low 0.997 | locus YFR010W, strain ubp6, active compounds read low 1 | locus YGL078C, strain dbp3, active compounds read low 1 | locus YGL086W, strain mad1, active compounds read low 1 | locus YGL167C, strain pmr1, active compounds read low 0.982 | locus YGL173C, strain kem1, active compounds read low 0.987 | locus YGL227W, strain vid30, active compounds read low 0.98 | locus YGL240W, strain doc1, active compounds read low 0.99 | locus YGL248W, strain PDE1, active compounds read low 0.995 | locus YGL253W, strain hxk2, active compounds read low 0.964 | locus YGR135W, strain pre9, active compounds read low 1.01 | locus YGR229C, strain SMI1, active compounds read low 0.976 | locus YGR252W, strain gcn5, active compounds read low 0.993 | locus YHR013C, strain ard1, active compounds read low 0.943 | locus YHR027C, strain rpn1, active compounds read low 0.97 | locus YHR079C, strain IRE1 (second series), active compounds read low 1 | locus YHR094C, strain hxt1, active compounds read low 1 | locus YHR129C, strain ARP1, active compounds read low 1 | locus YHR142W, strain chs7, active compounds read low 0.958 | locus YHR200W, strain rpn10, active compounds read low 1.01 | locus YIL066C, strain RNR3, active compounds read low 1.01 | locus YIL073C, strain SPO22, active compounds read low 1.04 | locus YIL125W, strain kgd1, active compounds read low 1.02 | locus YIR030C, strain dcg1, active compounds read low 1 | locus YJL092W, strain hpr5, active compounds read low 0.986 | locus YJL095W, strain BCK1 (second series), active compounds read low 0.993 | locus YJL095W, strain BCK1, active compounds read low 0.999 | locus YJL115W, strain asf1, active compounds read low 0.959 | locus YJL129C, strain trk1, active compounds read low 0.956 | locus YJL134W, strain LCB3, active compounds read low 0.995 | locus YJL154C, strain vps35, active compounds read low 0.975 | locus YJL164C, strain tpk1, active compounds read low 1 | locus YJL166W, strain qcr8, active compounds read low 0.957 | locus YJL168C, strain set2, active compounds read low 1.01 | locus YJL187C, strain SWE1 (second series), active compounds read low 0.99 | locus YJL187C, strain SWE1, active compounds read low 0.982 | locus YJR075W, strain HOC1, active compounds read low 0.997 | locus YKL009W, strain mrt4, active compounds read low 1.01 | locus YKL068W, active compounds read low 1.01 | locus YKL085W, strain MDH1 (second series), active compounds read low 1.01 | locus YKL085W, strain MDH1, active compounds read low 1.01 | locus YKL160W, strain elf1, active compounds read low 0.975 | locus YKR001C, strain vps1, active compounds read low 1.01 | locus YKR026C, strain gcn3, active compounds read low 0.993 | locus YKR091W, strain srl3, active compounds read low 0.974 | locus YLL001W, strain dnm1, active compounds read low 0.998 | locus YLL026W, active compounds read low 0.983 | locus YLL041C, strain sdh2, active compounds read low 1 | locus YLR027C, strain aat2, active compounds read low 0.983 | locus YLR039C, strain RIC1, active compounds read low 1.02 | locus YLR058C, strain SHM2, active compounds read low 1 | locus YLR102C, strain apc9, active compounds read low 1.01 | locus YLR221C, strain rsa3, active compounds read low 0.997 | locus YLR258W, strain gsy2, active compounds read low 0.979 | locus YLR262C, strain YPT6 (second series), active compounds read low 0.974 | locus YLR262C, strain YPT6, active compounds read low 1.03 | locus YLR268W, strain sec22, active compounds read low 1.01 | locus YLR320W, strain mms22, active compounds read low 1.01 | locus YLR342W, strain FKS1 (second series), active compounds read low 0.986 | locus YLR342W, strain FKS1, active compounds read low 1.01 | locus YLR357W, strain rsc2, active compounds read low 0.967 | locus YLR370C, strain arc18, active compounds read low 0.974 | locus YLR371W, strain rom2, active compounds read low 0.996 | locus YLR384C, strain iki3, active compounds read low 0.971 | locus YLR418C, strain cdc73, active compounds read low 1.03 | locus YML016C, strain PPZ1, active compounds read low 1 | locus YML032C, strain rad52, active compounds read low 1.01 | locus YML120C, strain ndi1, active compounds read low 0.996 | locus YML124C, strain tub3, active compounds read low 1.01 | locus YMR058W, strain fet3, active compounds read low 0.977 | locus YMR078C, strain ctf18, active compounds read low 1.02 | locus YMR125W, strain sto1, active compounds read low 0.977 | locus YMR129W, active compounds read low 0.981 | locus YMR205C, strain PFK2, active compounds read low 0.994 | locus YMR223W, strain ubp8, active compounds read low 1 | locus YMR231W, strain pep5, active compounds read low 0.99 | locus YMR307W, strain GAS1, active compounds read low 1.02 | locus YNL067W, strain RPL9B, active compounds read low 1.01 | locus YNL071W, strain lat1, active compounds read low 0.999 | locus YNL153C, strain GIM3, active compounds read low 1 | locus YNL209W, strain ssb2, active compounds read low 0.996 | locus YNL233W, strain BNI4, active compounds read low 0.989 | locus YNL248C, strain rpa49, active compounds read low 0.946 | locus YNL250W, strain rad50, active compounds read low 1.02 | locus YNL271C, strain bni1, active compounds read low 1.01 | locus YNL298W, strain CLA4, active compounds read low 1.04 | locus YNL307C, strain MCK1, active compounds read low 1.03 | locus YNL322C, strain KRE1 (second series), active compounds read low 0.971 | locus YNR049C, strain mso1, active compounds read low 0.959 | locus YNR052C, strain pop2, active compounds read low 0.999 | locus YOL006C, strain TOP1, active compounds read low 1.04 | locus YOL012C, strain htz1 0.875 | locus YOL147C, strain pex11, active compounds read low 1.01 | locus YOR001W, strain rrp6, active compounds read low 1.03 | locus YOR061W, strain CKA2, active compounds read low 1.01 | locus YOR069W, strain VPS5, active compounds read low 0.999 | locus YOR070C, strain gyp1, active compounds read low 0.995 | locus YOR080W, strain dia2, active compounds read low 0.973 | locus YOR083W, strain WHI5, active compounds read low 0.977 | locus YOR106W, strain vam3, active compounds read low 0.956 | locus YOR136W, strain idh2, active compounds read low 1.02 | locus YOR144C, strain elg1, active compounds read low 1.02 | locus YOR184W, strain ser1, active compounds read low 1.02 | locus YOR265W, strain rbl2, active compounds read low 0.999 | locus YOR270C, strain vph1, active compounds read low 0.965 | locus YOR290C, strain snf2, active compounds read low 0.955 | locus YOR316C, strain cot1, active compounds read low 1.02 | locus YPL051W, strain arl3, active compounds read low 0.98 | locus YPL078C, strain atp4, active compounds read low 0.977 | locus YPL106C, strain sse1, active compounds read low 0.997 | locus YPL240C, strain hsp82, active compounds read low 0.982 | locus YPR119W, strain clb2, active compounds read low 1.01 | locus YPR141C, strain kar3, active compounds read low 1 | locus YPR163C, strain tif3, active compounds read low 1.02 | locus YPR167C, strain met16, active compounds read low 0.999 | strain wtn01, active compounds read low 1.01
active: locus YBR021W, strain FUR4, active compounds read low 0.837
